# PubChem BioAssay (NCI)
# The panel holds about 79,000 compounds, 15% with a hit somewhere; the sample as a whole holds those more often. Values without a mark were called inactive. Calls of active or inactive are those of the source. No stated cut-off is given here; in the data, active means growth inhibition above about 70%; inactive means the rest.
# Assays:
# [1] = NCI Yeast Anticancer Drug Screen. Data for the sgs1 strain (AID 173);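 further: 0% = growth of vehicle-only control cultures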; conditions: S. cerevisiae sgs1 mutant, hits give high values
# Outline: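 Vehicle-treated cultures served as reference for growth inhibition of a yeast strain altered in DNA damage repair or cell cycle control after compound exposure.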
# [2] = NCI Yeast Anticancer Drug Screen. Data for the mlh1 rad18 strain (AID 175); conditions: S. cerevisiae mlh1 rad18 strain growth inhibition, hits give high values
# Outline: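 Inhibition values reflect reduced growth of mutant yeast versus vehicle-treated controls following compound exposure; the mutations affect DNA damage repair.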
# [3] = NCI Yeast Anticancer Drug Screen. Data for the rad18 strain (AID 177); conditions: S. cerevisiae rad18 mutant growth inhibition, hits give high values
# Outline: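 Steps: expose repair-mutant yeast to compound; measure growth; express as inhibition relative to vehicle control.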
# [4] = NCI Yeast Anticancer Drug Screen. Data for the wt1 strain (AID 149);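 further: 0% = growth of vehicle-treated wt1 cultures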; conditions: S. cerevisiae wt1 strain (SPY 50644) growth inhibition, hits give high values
# Outline: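 wt1 yeast, compound-treated; % growth inhibition vs vehicle control.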
# [5] = NCI Yeast Anticancer Drug Screen. Data for the rad50EPP+ strain (AID 151);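 further: 0% = growth of vehicle-treated control cultures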; conditions: S. cerevisiae rad50 mutant strain, hits give high values
# Outline: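 Genetically defined yeast (rad50EPP+, DNA damage repair alteration) is grown with compound, and inhibition of growth is expressed relative to vehicle-treated controls.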
# [6] = NCI Yeast Anticancer Drug Screen. Data for the mgt1 strain (AID 153); conditions: S. cerevisiae mgt1 mutant growth inhibition, hits give high values
# Outline: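 In the mgt1 strain, test compounds were added and growth inhibition was determined relative to vehicle-treated controls.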
# [7] = NCI Yeast Anticancer Drug Screen. Data for the rad50 strain (AID 155);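 further: 0% = growth of vehicle-only cultures of the same strain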; conditions: S. cerevisiae rad50 strain growth inhibition, hits give high values
# Outline: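 Genetically altered yeast (DNA repair pathway); compound treatment; growth inhibition vs vehicle ctrl.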
# [8] = NCI Yeast Anticancer Drug Screen. Data for the mec2-1 strain (AID 157); conditions: S. cerevisiae mec2-1 strain, hits give high values
# Outline: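 Each compound was tested on mec2-1 yeast, a strain altered in DNA damage repair or cell cycle control. Growth inhibition is reported relative to vehicle.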
# [9] = NCI Yeast Anticancer Drug Screen. Data for the rad14 strain (AID 159);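 further: 0% = growth of vehicle-treated control cultures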; conditions: S. cerevisiae rad14 strain growth inhibition, hits give high values
# Outline: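 Test compounds were applied to a repair-deficient yeast strain. Its growth was then compared with that of cultures given vehicle alone, and inhibition was expressed relative to those controls.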
# [10] = NCI Yeast Anticancer Drug Screen. Data for the sgs1 mgt1 strain (AID 161);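 further: 0% = growth of cultures given vehicle only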; conditions: S. cerevisiae sgs1 mgt1 strain, hits give high values
# Outline: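 Inhibition of yeast growth, normalised to vehicle-treated controls, is reported for a strain bearing genetic alterations in DNA damage repair.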
# [11] = NCI Yeast Anticancer Drug Screen. Data for the CLN2oe strain (AID 163);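 further: 0% = growth of vehicle-only control cultures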; conditions: S. cerevisiae CLN2oe strain, hits give high values
# Outline: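 First, the altered yeast strain was treated with each compound; second, its growth was measured; finally, inhibition was derived by comparison with vehicle controls.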
# [12] = NCI Yeast Anticancer Drug Screen. Data for the cln2 rad14 strain (AID 165);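 further: 0% = growth equal to vehicle treated cultures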; conditions: S. cerevisiae cln2 rad14 strain, hits give high values
# Outline: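 Test compounds were added to cln2 rad14 yeast cultures; inhibition of growth was then determined by comparison with vehicle treatment.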
# [13] = NCI Yeast Anticancer Drug Screen. Data for the bub3 strain (AID 167); conditions: S. cerevisiae bub3 mutant strain, hits give high values
# Outline: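 Yeast carrying a defined mutation is treated with each compound, and growth is compared with that of vehicle-exposed cells to give inhibition.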
# [14] = NCI Yeast Anticancer Drug Screen. Data for the wt2 strain (AID 169);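 further: 0% = growth of vehicle-treated yeast cultures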; conditions: S. cerevisiae wt2 strain growth inhibition, hits give high values
# Outline: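 The panel's yeast strains carry defined changes in DNA repair or cell cycle genes. Each strain is grown with compound, and growth loss is scored relative to vehicle.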
# [15] = NCI Yeast Anticancer Drug Screen. Data for the mlh1 strain (AID 171);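 further: 0% = growth of vehicle-treated control cultures of the same strain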; conditions: S. cerevisiae mlh1 strain growth inhibition, hits give high values
# Outline: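 Inhibition values reflect reduced yeast growth in the presence of compound, referenced to vehicle controls, using a strain chosen for its alteration in DNA repair or cell cycle control.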
# [16] = at 5.0 µM (retest, dose inferred, filed as 0.5)
# [17] = at 50.0 µM (retest, dose inferred, filed as 5.0)
smiles,measurement,setting,value
O=C(O)NCC1CCCCC1 (tested in a mixture with another compound),growth inhibition,[1]; at 1.2 µM,-4%
same,growth inhibition,[1]; at 3.7 µM,6%
same,growth inhibition,[1]; at 11.0 µM,-23%
same,growth inhibition,[1]; at 33.0 µM,-5%
same,growth inhibition,[1]; at 100.0 µM,75% (active)
same,growth inhibition,[2]; [16],0%
same,growth inhibition,[2]; [17],34%
same,growth inhibition,[2]; at 50.0 µM,6.1%
same,growth inhibition,[3]; at 1.2 µM,0%
same,growth inhibition,[3]; at 3.7 µM,-1%
same,growth inhibition,[3]; at 11.0 µM,-5%
same,growth inhibition,[3]; at 33.0 µM,2%
same,growth inhibition,[3]; at 100.0 µM,45%
CC1C=CN(N(C)C)C2=C1C(=O)c1cnccc1C2=O (stereo unspecified),growth inhibition,[4]; at 1.2 µM,-1%
same,growth inhibition,[4]; at 3.7 µM,7%
same,growth inhibition,[4]; at 11.0 µM,47%
same,growth inhibition,[4]; at 33.0 µM,83% (active)
same,growth inhibition,[4]; at 100.0 µM,96% (active)
same,growth inhibition,[5]; at 1.2 µM,-4%
same,growth inhibition,[5]; at 3.7 µM,53%
same,growth inhibition,[5]; at 11.0 µM,82% (active)
same,growth inhibition,[5]; at 33.0 µM,91% (active)
same,growth inhibition,[5]; at 100.0 µM,93% (active)
same,growth inhibition,[6]; at 1.2 µM,-31%
same,growth inhibition,[6]; at 3.7 µM,9%
same,growth inhibition,[6]; at 11.0 µM,51%
same,growth inhibition,[6]; at 33.0 µM,87% (active)
same,growth inhibition,[6]; at 100.0 µM,96% (active)
same,growth inhibition,[7]; at 1.2 µM,31%
same,growth inhibition,[7]; at 3.7 µM,68%
same,growth inhibition,[7]; [16],81% (active)
same,growth inhibition,[7]; at 11.0 µM,86% (active)
same,growth inhibition,[7]; at 33.0 µM,93% (active)
same,growth inhibition,[7]; [17],93% (active)
same,growth inhibition,[7]; at 50.0 µM,85% (active)
same,growth inhibition,[7]; at 100.0 µM,96% (active)
same,growth inhibition,[8]; at 1.2 µM,-36%
same,growth inhibition,[8]; at 3.7 µM,-23%
same,growth inhibition,[8]; [16],30%
same,growth inhibition,[8]; at 11.0 µM,49%
same,growth inhibition,[8]; at 33.0 µM,86% (active)
same,growth inhibition,[8]; [17],95% (active)
same,growth inhibition,[8]; at 50.0 µM,92.2% (active)
same,growth inhibition,[8]; at 100.0 µM,96% (active)
same,growth inhibition,[9]; at 1.2 µM,-70%
same,growth inhibition,[9]; at 3.7 µM,-31%
same,growth inhibition,[9]; at 11.0 µM,46%
same,growth inhibition,[9]; at 33.0 µM,89% (active)
same,growth inhibition,[9]; at 100.0 µM,95% (active)
same,growth inhibition,[10]; [16],48%
same,growth inhibition,[10]; [17],86% (active)
same,growth inhibition,[10]; at 50.0 µM,89.7% (active)
same,growth inhibition,[11]; at 1.2 µM,-11%
same,growth inhibition,[11]; at 3.7 µM,10%
same,growth inhibition,[11]; at 11.0 µM,49%
same,growth inhibition,[11]; at 33.0 µM,90% (active)
same,growth inhibition,[11]; at 100.0 µM,93% (active)
same,growth inhibition,[12]; [16],25%
same,growth inhibition,[12]; [17],-18%
same,growth inhibition,[12]; at 50.0 µM,87.8% (active)
same,growth inhibition,[13]; at 1.2 µM,-38%
same,growth inhibition,[13]; at 3.7 µM,-8%
same,growth inhibition,[13]; [16],12%
same,growth inhibition,[13]; at 11.0 µM,46%
same,growth inhibition,[13]; at 33.0 µM,89% (active)
same,growth inhibition,[13]; [17],6%
same,growth inhibition,[13]; at 50.0 µM,85.2% (active)
same,growth inhibition,[13]; at 100.0 µM,97% (active)
same,growth inhibition,[14]; at 1.2 µM,5%
same,growth inhibition,[14]; at 3.7 µM,6%
same,growth inhibition,[14]; at 11.0 µM,43%
same,growth inhibition,[14]; at 33.0 µM,90% (active)
same,growth inhibition,[14]; at 100.0 µM,96% (active)
same,growth inhibition,[15]; at 1.2 µM,-48%
same,growth inhibition,[15]; at 3.7 µM,-23%
same,growth inhibition,[15]; at 11.0 µM,40%
same,growth inhibition,[15]; at 33.0 µM,89% (active)
same,growth inhibition,[15]; at 100.0 µM,97% (active)
same,growth inhibition,[2]; [16],83% (active)
same,growth inhibition,[2]; [17],95% (active)
same,growth inhibition,[2]; at 50.0 µM,89.8% (active)
same,growth inhibition,[3]; at 1.2 µM,66%
same,growth inhibition,[3]; at 3.7 µM,87% (active)
same,growth inhibition,[3]; at 11.0 µM,90% (active)
same,growth inhibition,[3]; at 33.0 µM,96% (active)
same,growth inhibition,[3]; at 100.0 µM,96% (active)
